HT1080 IDH1KD tx: HT-1080 IDH1 knockdown cell toxicity (counter line); HT-1080 IDH1 knockdown viability, ATP luminescence, 48 h; AID 686971; Potency, µM (highest dose often 46.1 µM), inactives show top-dose activity, negative = toxicity, actives largely listed as cytotoxic; 360,000 tested, 2% active;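 also: potency is read from the fitted curve at half-maximal effect; 0% = DMSO wells and -100% = cell-free medium wells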
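IDH1KD HT-1080 cells, 750/well, RPMI + 5% FBS; compound pinned after 2 h settling; 48 h, 37 °C; CellTiter-Glo luminescence; % activity normalised to DMSO and no-cell wells; curves fitted, classed by r2 and efficacy.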
DT40 TDP1 CPT: DT40-hTDP1 cell growth loss with CPT. 420,000 tested, 12% active. AID 686979. chicken DT40 Tdp1-/-;hTDP1 cells + 20 nM CPT, ATP luminescence, 48 h. Potency, µM (highest dose often 46.2 µM), for inactives: at the highest dose activity change, negative = growth inhibition, hits mostly inhibitors; also: potency is read from the fitted curve at half-maximal effect; nearly all actives have a fitted effect of over 55% in size
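Cell growth measured by CellTiter-Glo luminescence after a minimum 48 h, 37 C compound exposure with 20 nM CPT in Tdp1-knockout DT40 cells stably expressing hTDP1, seeded 400/well; qHTS titration format.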
IL-1B inflam inh: inflammasome signaling inhibition, IL-1 beta readout. activity change, % at 57.5 µM. THP-1 LPS/ATP IL-1B secretion, AlphaLISA, 16 h; active compounds read low. 360,000 tested, 4.7% active. AID 743279; in the data active = activity change below about -50%; inconclusive = mostly about -30% to -49%
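THP-1 cells pretreated 1 hr with compounds (up to 57.5 uM final), then stimulated with LPS (250 ng/mL final) plus ATP (1.25 mM final); secreted IL-1B measured by AlphaLISA after 16 hr, decreased signal indicating inhibition.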
TDP1 cell noCPT: qHTS for Inhibitors of human tyrosyl-DNA phosphodiesterase 1 (TDP1): qHTS in cells in absence of CPT; DT40 Tdp1-/- hTDP1 cells, no CPT, ATP luminescence, 48 h; Potency, µM (titrated, usually from 46.2 µM), inactives show at the top dose activity change, negative = growth inhibition, hits mostly inhibitors; 420,000 tested, 15% active; also: potency is read from the fitted curve at half-maximal effect; nearly all actives have a fitted effect of over 55% in size
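Readout: luminescence from CellTiter-Glo after 30 min in the dark at RT. Cells: DT40 Tdp1-/- with stable hTDP1, 400/well. Exposure: compounds alone, ≥48 hr, 37 °C.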
HT1080-NT tox: kills 2HG-producing HT-1080-NT fibrosarcoma cells. HT-1080-NT fibrosarcoma viability, CellTiter-Glo ATP luminescence, 48 h. Potency, µM (top dose mostly 46.1 µM), for the others: at the top dose activity, negative = less viability, most hits filed as cytotoxic. 360,000 tested, 1.6% active;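 also: NT is the 2HG producing partner of a matched IDH1 knockdown line; potency is read from the fitted curve at half-maximal effect; 0% = DMSO-treated cells and -100% = media-only wells without cells; nearly all actives have a fitted effect of over 55% in size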
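HT-1080-NT fibrosarcoma cells (2HG-overproducing), 750 cells/well in RPMI with 5% FBS, dosed after 2 h and incubated 48 h at 37C. CellTiter-Glo luminescence normalized to DMSO and no-cell wells; concentration-response curves fitted and classed.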
* hit, by the source's call; i = inactive; ? = inconclusive; / = no result shown; [ ] = dose if it differs, or a comment. A selection: hits, their analogues and other compounds. The true share with any hit is near 19%. Unless noted, calls follow the shape of the dose curve; as a rule, active = well fitted curve in the direction sought with a large enough effect; inconclusive = small, poorly fitted or top-dose-only effect, or another doubt; inactive = no such curve, though single readings can be large; an effect the other way counts as inactive or inconclusive. Unless noted, % is scaled to controls: 0 for no effect and ±100 for the full control effect.

SMILES	HT1080 IDH1KD tx	DT40 TDP1 CPT	IL-1B inflam inh	TDP1 cell noCPT	HT1080-NT tox
CC(O)CNc1nc2sc3c(c2c(=O)n1Cc1ccco1)CCCCC3 (stereo unspecified)	-20%	-24%	-21	?	-30%
OCCN(CCO)c1cc2c3ccccc3ccc2c2ccccc12	?	?	-65*	16µM*	?
O=C(c1[nH]c(C(F)(F)F)nc1-c1ccccc1)N1CCC2(CC1)C(=O)NCN2c1ccccc1	1%	2%	34	1%	27%
O=[N+]([O-])c1ccc(N/N=C\c2cccnc2)nc1	7%	0%	23	-15%	3%
N#CCc1ccc(NC(=O)c2cc(S(=O)(=O)N3CCOCC3)ccc2Cl)cc1	-3%	16µM*	23	18µM*	-1%
Cc1ccc(C)c(NC(=S)N2CCC(NC(=O)c3ccco3)CC2)c1	3%	5%	18	-21%	-4%
NC(=O)CC(NC(=O)c1ccccc1)c1ccc(N2CCC(N3CCCC3)CC2)c([N+](=O)[O-])c1 (stereo unspecified)	20%	-18%	19	0%	9%
CNC(=O)c1cc(C(=O)c2ccccc2C(F)(F)F)c[nH]1	0%	-2%	38	?	0%
Cc1cc(N2CCC(C)CC2)nc2ccc(NC(=O)Cc3ccccc3Br)cc12	/	21µM*	/	13µM*	/
Cc1cc(O)cc2c1C(=O)/C(=C/c1ccco1)O2	-27%	7%	2	1%	-18%
COc1ccc(CCNC(=O)c2c(C)oc3ncnc(N4CCOCC4)c23)c(OC)c1	/	3%	/	-11%	/
CCOCCCNC(=O)CCn1nc(-c2ccc(Cl)cc2)ccc1=O	-9%	?	-7	-11%	-2%
CCCc1nnc(NC(=O)c2nc(SCC)ncc2Cl)s1	/	-29%	/	-4%	/
O=C(Nc1ccccc1N1CCOCC1)c1ccc2ccccc2n1	-9%	?	-2	16µM*	-19%
O=C(NC12CC3CC(CC(C3)C1)C2)c1cc([N+](=O)[O-])ccc1N1CCOCC1	?	-7%	-19	0%	-18%
CN1/C(=C\C(=O)COC(=O)CNC(=O)c2ccccc2F)C(C)(C)c2ccccc21	12%	13%	16	-15%	0%
Cc1cc(C)n(CCc2nc(-c3ccc(C)o3)cs2)n1	21%	?	17	16µM*	17%
Cc1ccc(NC(=O)CNc2cccc(Br)c2)cc1S(=O)(=O)N1CCOCC1	-8%	?	-52*	16µM*	-7%
COCCNC(=O)C1CCCN(C(=O)c2ccc3c(c2)C(C)(C)CCC3(C)C)CC1 (stereo unspecified)	0%	13µM*	-5	?	-19%
Cc1ccc(S(=O)(=O)N2CCN(CC(=O)N/N=C\c3ccc(Cl)c([N+](=O)[O-])c3)CC2)cc1	-2%	?	?	?	2%
CC(C)[C@H](NC(=O)c1ccccc1)C(=O)OCC(=O)c1ccc2c(c1)NC(=O)CO2	-16%	4.6µM*	0	5.8µM*	11%
Brc1ccc(C=Nc2ccc(Nc3ccccc3)cc2)s1	2%	?	-11	16µM*	6%
CC(C)(C)C(=O)CC1(O)C(=O)N(Cc2ccc(Cl)cc2)c2ccccc21 (stereo unspecified)	-19%	-21%	-18	-17%	-7%
COc1ccc(NC(=O)CN2C(=O)NC3(CCCCCCC3)C2=O)cc1	-10%	-15%	-11	-27%	-23%
Nc1nc(N)nc(C2C=CCCC2)n1 (stereo unspecified)	-3%	4%	26	-8%	-2%
SMILES	HT1080 IDH1KD tx	DT40 TDP1 CPT	IL-1B inflam inh	TDP1 cell noCPT	HT1080-NT tox
COC(=O)c1cc(CNC(=O)c2ccncc2)cc(NC(=O)c2ccccc2Cl)c1	/	-4%[9.04 µM]	/	-10%	/
CCOC(=O)c1cc2[nH]c3ccccc3c2[n+](-c2ccc([N+](=O)[O-])cc2)c1N	-29%	12µM*	-58*	8.2µM*	?
COc1cccc(NC(=O)N2CCC(NC(=O)c3ccco3)CC2)c1	4%	2%	6	-4%	1%
Cc1cc2cc(CCNS(=O)(=O)c3ccc(F)cc3)c(=O)[nH]c2cc1C	-21%	?	24	?	?
O=S(=O)(c1ccc(Cl)cc1)c1nc(-c2ccccc2Br)oc1NCc1ccccc1	/	?	/	13µM*	/
CC(=O)Nc1ccc(NC(=O)COc2cc(C)cc3oc(=O)cc(C)c23)cc1	9%	-11%	13	7%	1%
CN1CCOc2c1cnn(CCO)c2=O	10%	-6%	20	-12%	24%
COc1ccc(C(=O)N=c2nc(-c3ccccc3)n(-c3ccccc3)s2)cc1	/	13µM*	/	?	/
OCCNC(=S)NC1CCCCC1	0%	-3%	12	-14%	2%
COc1ccc(C(=O)n2cc(C(C)=O)c3ccccc32)cc1	?	10µM*	-5	15µM*	?
O=C(Nc1ccc2oc(-c3ccncc3)nc2c1)c1ccc([N+](=O)[O-])o1	16µM*	2.9µM*	-91*	5.8µM*	6.5µM*
COc1ccc2c(c1)CC(NC(=O)Nc1ccc(Br)c(C)c1)CO2 (stereo unspecified)	/	-16%	/	-13%	/
CC(=O)N(C)c1ccc(NS(=O)(=O)c2cc(Cl)ccc2Cl)cc1	1%	19%	18	2%	-2%
CCN(C(=O)COC(=O)C(c1ccccc1)c1ccccc1)c1c(N)n(Cc2ccccc2)c(=O)[nH]c1=O	-2%	?	-5	?	-7%
CC(=O)c1cn(CCC(C)C)c(=O)[nH]c1=O	-5%	-12%	-4	28%	-2%
CS(=O)(=O)c1ccc2nc(NC(=O)CCS(=O)(=O)c3ccccc3)sc2c1	21µM*	5.2µM*	-93*	5.2µM*	-26%
CCN(Cc1ccncc1)Cc1nc(-c2ccc(C(=O)OC)cc2)no1	-14%	?	24	21µM*	-2%
CC(=O)NCCc1nc2ccccc2n1CCOc1ccc(C)cc1	-7%	?	16	?	-8%
